Source: PubChem BioAssay (several laboratories)
In the library only some 1.8% were active in any assay of this set; here they are far more common.
HDAC3 inhib – HDAC3 deacetylase inhibitors, primary screen, biochemical, fluorescence, cell-free homogeneous; Histone deacetylase 3 (Homo sapiens), O15379; recombinant HDAC3, fluorogenic peptide/trypsin coupled; inhibition, % at 8.3 µM; actives 0.15% (n = 320,000); AID 2718, 2010; in the data active means inhibition above about 26%, passing the limit was not always enough; inconclusive means no clear call, values can overlap the other calls
GRK2 aptamer HTS – compounds blocking aptamer binding on GRK2 – biochemical, human GRK2, bead flow cytometry, HTS, primary screen | FAM-aptamer displacement from GRK2 | inhibition of aptamer binding, % at 10 µM | actives 0.59% (n = 330,000) | AID 488847, 2010;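 active means inhibition of aptamer binding above 40%, roughly 3 SD of noise, on plates passing a quality check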;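 further: median bead fluorescence of bound FAM aptamer so fluorescent compounds give negative values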
Target sequence (P25098 whole entry, looked up): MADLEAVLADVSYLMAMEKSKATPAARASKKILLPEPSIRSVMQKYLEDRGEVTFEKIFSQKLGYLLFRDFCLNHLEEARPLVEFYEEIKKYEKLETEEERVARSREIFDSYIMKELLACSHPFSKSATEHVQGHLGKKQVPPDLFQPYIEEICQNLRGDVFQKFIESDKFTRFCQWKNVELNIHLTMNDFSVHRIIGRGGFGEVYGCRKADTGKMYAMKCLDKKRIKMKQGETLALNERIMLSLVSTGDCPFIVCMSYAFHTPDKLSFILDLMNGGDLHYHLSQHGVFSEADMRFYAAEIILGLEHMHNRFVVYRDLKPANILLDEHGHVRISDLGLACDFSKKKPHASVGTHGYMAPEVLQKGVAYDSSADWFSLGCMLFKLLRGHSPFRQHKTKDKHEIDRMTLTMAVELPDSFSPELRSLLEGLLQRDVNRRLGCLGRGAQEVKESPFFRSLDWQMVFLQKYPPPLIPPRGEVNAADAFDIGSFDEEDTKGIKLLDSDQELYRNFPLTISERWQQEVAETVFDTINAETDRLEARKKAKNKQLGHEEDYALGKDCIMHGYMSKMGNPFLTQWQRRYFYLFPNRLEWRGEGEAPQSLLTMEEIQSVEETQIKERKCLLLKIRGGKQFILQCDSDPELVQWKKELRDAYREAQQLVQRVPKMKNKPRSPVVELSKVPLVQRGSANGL
VLA-4 inh – inhibition in human VLA-4 binding assay, primary screen, VLA-4 allosteric modulator project, MLPCN library, flow cytometry, VLA-4 expressing cells. ligand binding flow cytometry. inhibition, % (about 7 µM as worked out from the volumes in the protocol). actives 0.2% (n = 330,000)
DSG3 Ab inh – inhibitors of pemphigus antibody binding to DSG3, primary screen, biochemical, bead-based, flow cytometry, scFv-GFP | Desmoglein-3 (Homo sapiens), P32926 | DSG3-coupled beads, scFv-anti-DSG3-GFP binding; stronger effect = lower value | binding (percent of control), % at 10 µM | actives 0.48% (n = 310,000);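 active means binding more than 3 SD below its plate's average and above zero; inconclusive means below that plate limit but binding exactly zero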;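 further: hits lower antibody fragment binding to DSG3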
PKD1 inh – inhibitors of human PKD1 kinase, biochemical, fluorescence polarization; PKD1 kinase fluorescence polarization assay; inhibition, % (no concentration beside the values); actives 0.056% (n = 200,000); AID 797, 2007
LANA-H2B inh – blockers of LANA interaction with H2A/H2B – biochemical, FP readout, HTS, primary screen | actives 0.6% (n = 320,000) | cell-free LANA-H2A/H2B peptide, fluorescence polarization | inhibition, % (concentration not given with the values) | Protein LANA1 (Human herpesvirus 8 type P (isolate GK18)), Q9QR71 | AID 2629, 2010; in the data active means inhibition mostly above about 10%, no sharp cut-off; inactive means mostly below about 6.7%
VLA-4 allo CP – retest of VLA-4 allosteric modulators, confirmation, cell-based, cherry-picked plates, U937, HUTS-21 LIBS antibody. shares compounds with VLA-4 inh. U937 cells, HUTS-21 LIBS mAb binding, flow cytometry; LDV ligand present at threefold Kd. inhibition, % at 6.7 µM. actives 2% (n = 1,300); in the data active means inhibition above about 40%;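 further: 0% = ligand without compound and 100% = no ligand background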
Starred values were filed as active, the others as inactive; i = inactive; ? = inconclusive; nt = no result given; ! = a repeat was not active. Unless noted, no stated cut-off is given here; in the data, active means inhibition above about 50%; inactive means the rest.

SMILES | HDAC3 inhib | GRK2 aptamer HTS | VLA-4 inh | DSG3 Ab inh | PKD1 inh | LANA-H2B inh | VLA-4 allo CP
Cc1ccc(C)c(NC(=S)N(Cc2cccc(Br)c2)CC2CCC(C(=O)O)CC2)c1 (stereo unspecified) | 3 | 0 | 4 | 102 | -4 | 3 | nt
CC(C)CC(=O)Nc1ccc2c(c1)nc(CCN1CCCCC1)n2C | -1 | 0 | 47 | 84 | nt | 3 | 6
COC(C(=O)N1CCC(n2nccc2NC(=O)C2CC2)CC1)c1ccccc1 (stereo unspecified) | -7 | 1 | 34 | 98 | nt | -7 | nt
CC(C)(C)n1[nH]c2c3c(ccc2c1=O)C(=O)c1ccccc1C3=O | 0 | 2 | -18 | 94 | -11 | -6 | nt
CCOC(=O)c1c(C)nc2sc3c(=O)n(-c4ccc(C)cc4)cnc3c2c1-c1ccc(OC)cc1 | 1 | 1 | 94* | 104 | 15 | -3 | 11
CCOC(=O)CC(NS(=O)(=O)c1ccc(OC)c(OC)c1)c1cccc([N+](=O)[O-])c1 (stereo unspecified) | 5 | 0 | -5 | 102 | -2 | 4 | nt
CCNc1nc2c(c(=O)n(C)c(=O)n2C)n1Cc1ccc(Cl)cc1 | -1 | 2 | 57* | 100 | nt | 0 | 5
O=c1c2[nH]c3cccc(Cl)c3c2ncn1CC1CCCO1 (stereo unspecified) | -9 | 0 | -21 | 97 | nt | -1 | 9
O=C(CNc1ccccc1)N/N=C/c1c(O)ccc2ccccc12 | -12 | 0 | 50* | 89 | nt | 3 | -3
CC1CCCN(C(=O)CCNC(=O)Cn2cnc3ccccc3c2=O)C1 (stereo unspecified) | -1 | 1 | 19 | nt | nt | 4 | nt
C[C@@H]1O[C@@H](O[C@H]2[C@H](Oc3cc(O)c4c(c3)OC(c3ccc(O)cc3)CC4=O)O[C@H](CO)[C@@H](O)[C@@H]2O)[C@H](O)[C@H](O)[C@H]1O (stereo partly specified) | -6 | 0 | 5 | 109 | nt | 0 | nt
O=C(O)c1cc(-c2ccc(Cl)c(Cl)c2)n(-c2ccccc2)n1 | -5 | 2 | 47 | 96 | nt | 0 | -8
Cc1ccnc(SCC(=O)N2CCC(C(N)=O)CC2)n1 | ? | 2 | 51* | nt | -11 | 2 | 12
O=C(CC(=O)N/N=C/c1c(Cl)cccc1Cl)NCc1cccnc1 | 2 | 1 | -1 | nt | nt | -5 | nt
COC(=O)c1ccc(NC(=S)N2CCC(C(N)=O)CC2)cc1 | -4 | 2 | 46 | 99 | -8 | -2 | 8
Cc1cc(Cl)ccc1Oc1ccccc1C(=O)CC#N | 4 | 5 | 41 | 100 | -1 | -1 | -15
COc1cccc(N=Nc2c(N)[nH]n3c(=O)c4c(nc23)CCCC4)c1 | 2 | 0 | -2 | nt | -5 | -3 | nt
CCN(CC(=O)Nc1ccc(NC(C)=O)cc1)C(=O)/C=C/c1cccs1 | 7 | 0 | 54* | 104 | -3 | 3 | 4
COc1cccc(-c2ccc(SCC(=O)NC3CCCCC3)nn2)c1 | -6 | 2 | -23 | 103 | nt | 5 | nt
COc1ccc(F)cc1C(=O)C1CCCN(Cc2cnc(N3CCCC3)s2)C1 (stereo unspecified) | 2 | 0 | -2 | 101 | -9 | -4 | nt
COc1ccc(/C=C/c2c(-c3ccc(OC)cc3)sc3cc(OC)c(OC)cc23)cc1 | nt | 0 | 42 | 90 | nt | nt | nt
CC(C)NC(=O)CS(=O)(=O)c1ccccc1 | -9 | 1 | 50* | nt | nt | -3 | 6
Cn1c(NC(=O)c2ccc(C(C)(C)C)cc2)cc(=O)n(C)c1=O | -3 | 1 | 53* | 101 | 6 | 0 | 4
COc1ccc(NC(=O)Cn2c(=O)oc3cc(Cl)ccc32)c(OC)c1 | 1 | 5 | 5 | 109 | nt | 2 | 0
O=C(O)c1cccc(NS(=O)(=O)c2cccc3cccnc23)c1 | 4 | 1 | 50* | 102 | 4 | -1 | 18
SMILES | HDAC3 inhib | GRK2 aptamer HTS | VLA-4 inh | DSG3 Ab inh | PKD1 inh | LANA-H2B inh | VLA-4 allo CP
Cc1ccc(S(=O)(=O)N2CCOCC2)cc1NC(=O)COC(=O)c1ccccc1OCc1c(C)noc1C | -2 | 1 | 40 | 99 | 1 | 0 | -14
CC1(C)C2CCC(C2)C1(C)NC(=O)CNC1CCCCC1 (stereo unspecified) | -5 | 0 | 1 | 100 | 1 | 1 | nt
CC(Sc1ccccc1)C(=O)NNC(=O)c1csc(N2CCOCC2)n1 (stereo unspecified) | nt | 2 | -1 | 104 | nt | 1 | nt
COC(=O)c1cc(C(=O)Nc2nnc(CC(C)(C)C)s2)cc([N+](=O)[O-])c1 | 3 | 0 | 51* | 127 | -2 | -7 | -1
C[C@H]([C@H](O)c1ccccc1)N(C)C(=O)CN | -3 | 0 | 51* | 104 | nt | 0 | -1
Cc1ccc(C(=O)c2cc([N+](=O)[O-])ccc2N2CCOCC2)cc1C | 3 | 2 | 18 | 94 | 7 | -4 | 7
O=C(Cn1c(=O)oc2ccccc21)Nc1ccc(Br)cc1 | -1 | 0 | 2 | 99 | nt | -5 | 3
Cc1c(OCC(=O)N(C)c2ccccc2)ccc2c3c(c(=O)oc12)CCC3 | -11 | 2 | 4 | 105 | nt | 0 | nt
CCOC(=O)C1(S(=O)(=O)c2ccc(Cl)cc2)CCN(Cc2ccc(C)cc2)CC1 | 1 | 0 | 9 | 102 | -11 | 9 | 6
COc1cc(C(=O)OCC(=O)N2CCN(C(C)=O)CC2)ccc1OCC(C)C | 2 | 4 | 2 | 111 | nt | 2 | nt
NC(=O)CSc1nc(-c2ccccc2)c(-c2ccccc2)o1 | 2 | 2 | -1 | 79 | -2 | 0 | nt
CCOC(=O)c1c(C)[nH]c(C(=O)COC(=O)C2CC2)c1C | nt | nt | nt | 118 | nt | nt | -8
O=C(CN(CC1CCCO1)C(=O)c1nsc(Cl)c1Cl)NC1CCCC1 (stereo unspecified) | 1 | 1 | 57* | 91 | -2 | -6 | 4
COc1ccc(C(=O)N(Cc2ccco2)Cc2cccs2)c(O)c1 | 5 | 2 | 54* | nt | -9 | 2 | 1
Cc1cccc(C(=O)OCC(=O)N(C)c2ccccc2)c1C | -2 | 1 | 3 | 95 | nt | -16 | 0
COc1ccc(-c2sc3ccccc3c2-c2ccc(OCCN3CCCCC3)cc2)cc1 | -2 | 0 | 6 | 128 | nt | i | 7
